Cruzain Triton = cruzain (T. cruzi) inhibition with detergent; P25779; Potency, µM, for inactives: max response, negative = inhibition, hits mostly inhibitors; purified cruzain, Z-FR-AMC fluorescence, 0.01% Triton; 0.43% of 200,000 active;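 further: plate controls were neutral wells for no effect and buffer without enzyme for full effect; nearly all actives have a fitted effect of over 40% in size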
Target sequence (P25779 123-467 limits assumed): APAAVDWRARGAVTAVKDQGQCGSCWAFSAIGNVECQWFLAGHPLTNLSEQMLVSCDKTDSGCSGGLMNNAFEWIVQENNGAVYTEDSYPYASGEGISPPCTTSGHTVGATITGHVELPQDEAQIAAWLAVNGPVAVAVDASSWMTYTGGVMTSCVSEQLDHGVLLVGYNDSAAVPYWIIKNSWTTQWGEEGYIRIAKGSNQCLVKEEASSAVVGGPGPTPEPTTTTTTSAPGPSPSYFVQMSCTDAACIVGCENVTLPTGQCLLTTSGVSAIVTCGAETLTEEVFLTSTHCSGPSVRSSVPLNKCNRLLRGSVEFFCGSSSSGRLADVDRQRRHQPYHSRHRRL
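Cysteine protease activity tested under reducing, mildly acidic conditions (100 mM sodium acetate pH 5.5, 5 mM DTT) plus 0.01% Triton X-100. Cruzain 1.5 nM; substrate Z-FR-AMC 2 uM; 15 min compound preincubation at room temperature.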
Cruzain noTriton = blocks cruzain activity in detergent-free assay | AID 1476 | P25779 | Potency, µM, without a hit: max response, negative = inhibition, hits mostly inhibitors | 2.3% of 200,000 active | purified cruzain, Z-FR-AMC fluorescence, no detergent;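 further: plate controls were enzyme without inhibitor for no effect and buffer without enzyme for full effect; nearly all actives have a fitted effect of over 40% in size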
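Purified cruzain at 1.5 nM, pre-incubated 15 min with compound at room temperature in 100 mM sodium acetate pH 5.5, 5 mM DTT, 0.00005% Triton X-100. Reaction started with 2 uM Z-FR-AMC; AMC fluorescence increase over 60 s gives rate.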
Active calls of the source: *; ? = inconclusive. This is a sample that favours compounds with a hit; in the whole collection about 2.6% have one here. The call rests on the fitted dose curve; in most records, active means well fitted curve in the direction sought with a large enough effect; inconclusive means small, poorly fitted or top-dose-only effect, or another doubt; inactive means no such curve, though single readings can be large; an effect the other way counts as inactive or inconclusive. Potency means the concentration at half of the fitted maximal effect.

SMILES	Cruzain Triton	Cruzain noTriton
COc1ccc(CNC(=O)C(=O)Nc2c3c(nn2-c2ccccc2)CSC3)cc1	-2%	25µM*
NC(=S)N/N=C\c1ccccc1OCc1ccccc1	3.2µM*	1.3µM*
Cc1cc(N=Cc2c(O)n(-c3ccc4c(c3)OCO4)c(=O)c3ccccc23)ccn1	-9%	-24%
COc1ccc(OC)c(C(=O)CN2C(=O)N(c3cc(C)cc(C)c3)S(=O)(=O)c3ccccc32)c1	-7%	?
O=C1CSC2(C(=O)N(Cc3c(F)cccc3Cl)c3ccccc32)N1c1ccc(F)c(F)c1 (stereo not drawn)	-7%	-19%
COc1ccc(/C=C/C(=O)Nc2ccccc2C(=O)O)cc1OC	-7%	-16%
CCOc1ccc(CCNC(=O)c2ccc(CS(=O)(=O)Cc3ccccc3Cl)o2)cc1OCC	3%	9%
CC1CCc2cc(F)ccc2N1C(=O)CSc1nnc2c3cc(F)ccc3n(C)c2n1 (stereo not drawn)	-6%	8%
COc1ccc(C2CC(=O)c3cc(-c4nc(-c5cccc([N+](=O)[O-])c5)cs4)c(=O)n(-c4ccccc4)c3C2)cc1 (stereo not drawn)	0%	-4%
CCCCCCNC(=O)Nc1ccc(S(=O)(=O)Nc2ccc(CCNC[C@H](O)COc3ccc(O)cc3)cc2)cc1	2%	-8%
CCOc1ccccc1N/C(=N/c1nc(C)cc(C)n1)NC(=O)Nc1ccc(Cl)c(Cl)c1	1%	4µM*
Cc1ccc(C)c(Nc2nn3c(=O)c4ccc(C(=O)NCc5cccs5)cc4nc3s2)c1	0%	-7%
O=C(Nc1ccccc1C(F)(F)F)c1cc(-c2ccc3c(c2)OCCO3)on1	0%	0%
CCOC(=S)NC(=O)c1sc2ccccc2c1Cl	-4%	7%
COc1ccc(/C=C/C(=O)Oc2cccc(/C=N/NC(=O)c3cccc(F)c3)c2)cc1	1%	?
CCCCOc1ccc(S(=O)(=O)Nc2ccc(-c3ccc(N4CCCCCC4)nn3)cc2)cc1	-4%	-24%
O=C(Nc1ccc(Cl)cc1)Nc1nnc(SCc2ccccc2)s1	-1%	7.9µM*
CCOC(=O)c1c(NC(=O)CSc2nc3ccccc3s2)sc(C(C)=O)c1C	-2%	-25%
COc1ccc(NC(=O)C2=C(C)Nc3c(C(=O)Nc4ccc(C)cc4)cnn3C2c2cccc(Cl)c2)cc1 (stereo not drawn)	-4%	16µM*
CCN(C(=O)CSc1nc2ncccc2[nH]1)c1ccc(C(C)C)cc1	-3%	12%
CCOc1cc(/C=N/NC(N)=O)ccc1OC(=O)c1ccc(C)cc1	-3%	4%
N#Cc1cc(C(=O)c2cc(Cl)ccc2O)cn(-c2ccccc2)c1=O	-9%	-19%
COc1ccc(-c2nc(C(N)=O)c3[nH]c(=O)n(-c4cccc(Cl)c4)c3n2)cc1OC	3%	?
COc1cccc2cc(C(=O)N3CCc4ccccc43)c(=O)oc12	4%	4%
O=C(CN1C(=O)/C(=C\C=C\c2ccccc2)SC1=S)Nc1ccc(F)cc1	-7%	6.3µM*
SMILES	Cruzain Triton	Cruzain noTriton
O=C(Cc1cn2ccsc2n1)Nc1ccccn1	-7%	-29%
Cc1ccc(C)c(CNC(=O)c2ccc3c(c2)nc2n3CCC(C)C2)c1 (stereo not drawn)	1%	3%
Oc1ccc(NCc2ccc(OCc3ccccc3)cc2)cc1	-16%	-15%
O=c1c2oc3ccccc3c2n(Cc2ccc(Cl)cc2)c(=O)n1Cc1ccccc1	-1%	-8%
Cc1cc(C)cc(OCC(=O)Nc2cccc(-c3nc4ccccc4[nH]3)c2)c1	-5%	-21%
CCSc1nc2c([nH]c3ccccc32)c(=O)n1C	4%	13µM*
Cc1cc(=O)oc2cc(OCC(=O)NCc3ccccn3)ccc12	-7%	2%
COc1ccc(/C=N/NC(=S)Nc2ccccc2)cc1COc1ccccc1F	-4%	13µM*
CSc1nc2ccccc2cc1/C=C(\C#N)c1ccccc1	-10%	-2%
Nc1ccccc1CCCC(=O)O	2%	-10%
CCOC(=O)N1CCc2c(sc3c2c(=O)n(Cc2ccccc2)c(=O)n3CC(=O)Nc2ccc(C)cc2C)C1	0%	1%
COc1ccc(CCNC(=O)Cn2ncc3c(C)n(Cc4ccccc4F)c(C)c3c2=O)cc1OC	-1%	28%
CC1=NN(C(N)=S)C(=O)C1N=Nc1ccccc1C (stereo not drawn)	?	25µM*
Cc1cccc(C)c1Nc1nnc(SCC(=O)Nc2cc(S(=O)(=O)N3CCCCC3)ccc2Cl)s1	-3%	13µM*
C=CC1=C(C)C2=Cc3c(C=C)c(C)c4[n]3[Sn+2][n]3c(c(C)c(CCC(=O)O)c3=CC3=NC(=C4)C(C)=C3CCC(=O)O)=CC1=N2	-10%	?
COc1ccc(/C=N/NC(=O)c2ccc(CN3c4cccc5cccc(c45)S3(=O)=O)cc2)cc1	-9%	16µM*
CCOc1ccccc1CNC(=O)c1cc2n(n1)CCCN(Cc1ccc(C)cc1)C2=O	-3%	10%
COc1cc(-c2cccs2)cc(=O)c2c(C)oc(C)c12	-5%	20µM*
CCc1cc2cc3c(cc2nc1SCC(=O)Nc1nnc(C)s1)OCCO3	3%	?

Screening data: PubChem, National Center for Advancing Translational Sciences (NCATS)
